# In publication PMC12136788:
# Changes are numbered by the printed parent chain. The full ranking holds about 24,000 sequences; the median of “enrichment r” is about 0.99, and the highest 2% start at about 3.7. The sample as a whole holds a higher share of the highest values than the screen did.
# T1: UNK ZnF1-3 (human, UniProt Q9C0B0 31-174)
# T1 sequence: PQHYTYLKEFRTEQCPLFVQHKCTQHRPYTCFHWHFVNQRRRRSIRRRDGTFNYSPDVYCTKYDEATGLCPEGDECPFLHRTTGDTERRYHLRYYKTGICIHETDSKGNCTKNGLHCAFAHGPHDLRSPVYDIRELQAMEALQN
# B1: chr17:56552419:56552420:-_ENSMUSG00000013236_ENSMUST00000086828|mus_mus|mus_mus_mus_hu_False|48_48 (ssRNA)
# RNA: GGGAGUUCUACAGUCCGACGAUCAAAAAAUACACUAUUUAAAAAAAAUGAAAUGUCACGGGAUACAGUUACACUGAGAGUUUUAAAAAAAAAUAAGAUUCUGGUCCCAGCCCAGUGUCCCCAGGCUGCAGAGCGGGGAGGAGCCAACAGAGGAUUGAGCAUCA
# B2: 35626089_35772405_348_CDS_ENSG00000108100_ENST00000265375|human|control|control (ssRNA)
# RNA: GGGAGUUCUACAGUCCGACGAUCGUCCGUCUGAGAUUUACUGAGGAAUAUUGUGCUGGCCCGAGGAUGAUCUGAAGGAUUGAAUUCCAUGUUCAAAUCGUCUAUGUUCUCCCGGUCGCUGAUGUGCUGCAGGUUGCAGCCCGUCAACAGAGGAUUGAGCAUCA
# B3: chr2:216981417:216981418:+_ENSG00000079246_ENST00000392132|hu_hu|hu_hu_hu_mus_True|18_98 (ssRNA)
# RNA: GGGAGUUCUACAGUCCGACGAUCCUGAUACUGGUCCCCACCAGAAAGGGCAUUAUCAGUGCCAUCUGUGCCAUAGAGGACUAACGCAAUCUCAUCUUUGCUCUCCGAAAAUACCUGUCGCUGUACAAACAUAGUCAUCACUUUCAACAGAGGAUUGAGCAUCA
# B4: chr11:48616917:48616918:+_ENSMUSG00000020372_ENSMUST00000020640|mus_mus|FALSE|FALSE (ssRNA)
# RNA: GGGAGUUCUACAGUCCGACGAUCGACGAUGAUAGGGUUGCUGCUGUUCGGGGAGAAGCGGACACAAGACACCCAUUCUGAAUGACUCUCAUCCUGGACCGUGUACUUGCAGACACCCAGAGUAUUCCAUAACUUUAUGGUCUUCAACAGAGGAUUGAGCAUCA
# B5: chr15:81680702:81680703:-_ENSMUSG00000048546_ENSMUST00000050467|mus_mus|motif|central (ssRNA)
# RNA: GGGAGUUCUACAGUCCGACGAUCGAGAGAGAGUUGAGGCUAGGGCCAGACUUAUUUGGGUGGCAGGCCCUGAGAAGACAGCGGGGUUGGGGGUUGUGGACACGGGGGUGGAGGGUGGGGGGGUGUCAGCCUCUCCCUGUUUCACAACAGAGGAUUGAGCAUCA
# B6: 157127611_157127731_2631_3pUTR_ENSMUSG00000026469_ENSMUST00000027741|mouse|control|control (ssRNA)
# RNA: GGGAGUUCUACAGUCCGACGAUCAUUAAAAGUAGCUUUGUGGAGGAGGUGCUGCUCCAAGCUGCACUUUCCCUGCAAGUGCUGCCAGUGUCUCUGCACUGGCUAUGAAGGAAGGGAAAAACUCUCCAUAGAAACUGACAGAAACAACAGAGGAUUGAGCAUCA
# B7: chr14:66974463:66974464:+_ENSMUSG00000022044_ENSMUST00000074523|mus_hu|mus_mus_mus_hu_False|88_88 (ssRNA)
# RNA: GGGAGUUCUACAGUCCGACGAUCUUGUAGGACGACUUAUUCAGGGGAUCAGACAAGAAGCAGGAGCAGAACAAGGACACCAGCGGGAGCUCCUUCAUCUUCUCUUUGUAGGCAGCAAGGGUCAUGUUUCUGGGAUCUGGUGGCCAACAGAGGAUUGAGCAUCA
# B8: chrX:71549400:71549401:+_ENSMUSG00000019087_ENSMUST00000019231|mus_hu|mus_mus_mus_hu_False|28_68 (ssRNA)
# RNA: GGGAGUUCUACAGUCCGACGAUCGCAGUAGGAAGAGGGAAGCUCUUCAGUCCAGUGCGCUGCAGGGAGAAACAUGAACAACACGGACACCGUCCCACCCUCAACCCUCUCAGGUGUACAGGGUCACACAAUCUGGGUCAAAGACAACAGAGGAUUGAGCAUCA
# B9: chr6:43255143:43255144:+_ENSG00000146216_ENST00000259750|hu_mus|FALSE|FALSE (ssRNA)
# RNA: GGGAGUUCUACAGUCCGACGAUCUCCUAGGCCUCCCCUUCUUUCAAUCUCCAAACCUGGGUGUUGUUGGUCCUACGGCAGAAGGGAGACUGAGGGGGGCACCUACACUCACAGUUAGGUUGGUGGCAAGGGGCAGGCCCAGGGCAACAGAGGAUUGAGCAUCA
# B10: 23240013_23240133_1240_CDS_ENSG00000136243_ENST00000258742|human|control|control (ssRNA)
# RNA: GGGAGUUCUACAGUCCGACGAUCACUACCAAAACCAGCCACAGAACUGCCACCUCCAAAGGCUGGGGCCACUGGAGCUCUGACAGGACCUGUUGCCAAGGAAGCUGGAAGUCCUGAAAAUCCAGGUGAUCCAAAACUGGAAGCCAACAGAGGAUUGAGCAUCA
# B11: chr14:67424093:67424094:-_ENSMUSG00000022048_ENSMUST00000022629|mus_hu|motif|central (ssRNA)
# RNA: GGGAGUUCUACAGUCCGACGAUCGAGAGACGGGGUGUGGGGCCCCAAGGGGGACCCCAUGAACUGGCUGCUCCACAGUAACGGUCACAGGCUCUUAAAAAAAAAAACAAAAAAAAAAAAAGGAAGGAAGAAAGAAGUCUCAGACAACAGAGGAUUGAGCAUCA
# B12: chr22:32879901:32879902:+_ENSG00000100225_ENST00000397426|hu_mus|hu_hu_hu_mus_False|78_78 (ssRNA)
# RNA: GGGAGUUCUACAGUCCGACGAUCCUCUUCCAUACUCAUGGCAUCCUGAAUUGACUCAGCUUCAAAAUUUUGACUAGGCCCUUCCAUACUGUCAUCAGUCCAGGCAUCAAAUGGGGUGGCCUGUCCUUGGGAUGAAUCAGUCCCCAACAGAGGAUUGAGCAUCA
# B13: chr14:67424093:67424094:-_ENSMUSG00000022048_ENSMUST00000022629|mus_hu|FALSE|FALSE (ssRNA)
# RNA: B11 RNA with G82U, G83A
# B14: chr8:73282188:73282189:+_ENSMUSG00000031840_ENSMUST00000034301|mus_hu|FALSE|FALSE (ssRNA)
# RNA: GGGAGUUCUACAGUCCGACGAUCUAGGGUGUCAUCUGGCCCCUCUUCACAACUGACAACUGUGGAUGGGGGUGAAUUUUAAAAAAAGGCGGGGGGGGGGGGUUCAGGAGGGUGAGCGGUGAGUUCACGGGGCCACGAGACACCCAACAGAGGAUUGAGCAUCA
# B15: chr7:143080189:143080190:+_ENSG00000159840_ENST00000392910|hu_hu|FALSE|FALSE (ssRNA)
# RNA: GGGAGUUCUACAGUCCGACGAUCUGGGGCUCCAGGACUGAACUUGGAAGCCACAGGAGUAAACUUAGGAGUCACUGGAGAAAACUUAGGGGCUGGAGCCGGAGAUGAGGCUGGGGGCCCUCGGGGCUGGGUGUUAGCCAAAGACAACAGAGGAUUGAGCAUCA
# B16: 34053828_34053948_230_3pUTR_ENSMUSG00000051390_ENSMUST00000053429|mouse|control|control (ssRNA)
# RNA: GGGAGUUCUACAGUCCGACGAUCUGGUCACCUCAGGGAAGGACACGUGUACCACUGCAGCUGCCGGCAGAGGCAGUGGCGGUGGAGCCAGUGACAGAGGCAGUGGGAGUGUGGCCCCACUGGGUGACAGAGCAGACGGCUCCACAACAGAGGAUUGAGCAUCA
# Biological target: T1, UNK ZnF1-3
# Test: nsRBNS (natural sequence RNA bind-n-seq); RBNS binding buffer (assumed for nsRBNS): 25 mM Tris pH 7.5, 150 mM KCl, 3 mM MgCl2, 0.01% Triton X-100, 500 ug/ml BSA, 20 U/ml SUPERase-In, 4 C; UNK is unkempt and MSI1 is Musashi-1; names of the RNAs are library labels; protein concentration not given here; high values mean tight binding
row,Binder,binding signal [enrichment R]
1,B1,7.18
2,B2,0.777
3,B3,1.16
4,B4,0.907
5,B5,4.46
6,B6,0.603
7,B7,2
8,B8,1.64
9,B9,0.766
10,B10,1.23
11,B11,7.78
12,B12,1.23
13,B13,20.5
14,B14,4.04
15,B15,1.45
16,B16,0.895
